Reference: PubChem BioAssay (NCI)
The panel holds about 79,000 compounds, 15% with a hit somewhere; the sample as a whole holds those more often. A number with no mark means an inactive call. Calls of active or inactive are those of the source. Cut-off read from the data, not from the text of the source: active = growth inhibition above about 70%; inactive = the rest.

Key:
[1] = NCI Yeast Anticancer Drug Screen. Data for the rad50 strain (AID 155);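 note: 0% = growth of vehicle-only cultures of the same strain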; conditions: S. cerevisiae rad50 strain growth inhibition, stronger effect = higher value
Outline: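 Relative growth inhibition (compound vs vehicle) was measured in yeast with a defined repair-gene alteration.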

[2] = NCI Yeast Anticancer Drug Screen. Data for the mec2-1 strain (AID 157); conditions: S. cerevisiae mec2-1 strain, stronger effect = higher value
Outline: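 Yeast mec2-1 mutant treated with compound. Readout: growth inhibition vs vehicle controls.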

[3] = NCI Yeast Anticancer Drug Screen. Data for the sgs1 mgt1 strain (AID 161);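 note: 0% = growth of cultures given vehicle only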; conditions: S. cerevisiae sgs1 mgt1 strain, stronger effect = higher value
Outline: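 Inhibition of yeast growth, normalised to vehicle-treated controls, is reported for a strain bearing genetic alterations in DNA damage repair.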

[4] = NCI Yeast Anticancer Drug Screen. Data for the cln2 rad14 strain (AID 165);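 note: 0% = growth equal to vehicle treated cultures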; conditions: S. cerevisiae cln2 rad14 strain, stronger effect = higher value
Outline: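 cln2 rad14 yeast strain; compound exposure; growth inhibition read vs vehicle controls.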

[5] = NCI Yeast Anticancer Drug Screen. Data for the bub3 strain (AID 167); conditions: S. cerevisiae bub3 mutant strain, stronger effect = higher value
Outline: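 Screening used yeast with an engineered genetic alteration affecting cell cycle control. Compound-exposed cultures were compared with vehicle cultures, and reduced growth was taken as inhibition.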

[6] = NCI Yeast Anticancer Drug Screen. Data for the mlh1 rad18 strain (AID 175); conditions: S. cerevisiae mlh1 rad18 strain growth inhibition, stronger effect = higher value
Outline: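 Yeast w/ defined DNA-repair lesions; compound exposure; growth vs vehicle controls → % inhibition.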

[7] = at 5.0 µM (retest, dose inferred, filed as 0.5)
[8] = at 50.0 µM (retest, dose inferred, filed as 5.0)

Row | SMILES | growth inhibition [1, 7] | growth inhibition [1, 8] | growth inhibition ([1]; at 50.0 µM) | growth inhibition [2, 7] | growth inhibition [2, 8] | growth inhibition ([2]; at 50.0 µM) | growth inhibition [3, 7] | growth inhibition [3, 8] | growth inhibition ([3]; at 50.0 µM) | growth inhibition [4, 7] | growth inhibition [4, 8] | growth inhibition ([4]; at 50.0 µM) | growth inhibition [5, 7] | growth inhibition [5, 8] | growth inhibition ([5]; at 50.0 µM) | growth inhibition [6, 7] | growth inhibition [6, 8] | growth inhibition ([6]; at 50.0 µM)
1 | Oc1ccc(-c2ccc3ccccc3c2)cc1 | 2% | 98% (active) | 98.7% (active) | 6% | 97% (active) | 99.3% (active) | -3% | 98% (active) | 99.2% (active) | 3% | 99% (active) | 98.8% (active) | 1% | 98% (active) | 99.2% (active) | -2% | 99% (active) | 99.1% (active)
2 | CC1=C/C(=C(/c2ccc(O)c(C)c2)c2ccccc2C(=O)O)C=CC1=O | -13% | 99% (active) | 99% (active) | -3% | 99% (active) | 99.5% (active) | -9% | 99% (active) | 99.1% (active) | -28% | 98% (active) | 99.1% (active) | -8% | 99% (active) | 99.2% (active) | 6% | 99% (active) | 99% (active)
3 | CCCc1cc2c(cc1COc1ccccc1C(=O)O)OCO2 | -1% | 49% | 56.4% | -4% | 52% | 59.8% | -7% | 25% | 38.4% | -2% | 51% | 33.4% | -6% | 31% | 25.4% | -2% | 58% | 61.4%
4 | CS(=O)(=O)OCCN(CCOS(C)(=O)=O)c1ccc(C=Nc2ccc(-c3csc(-c4ccc(Br)cc4)n3)cc2)cc1 | 33% | 95% (active) | 94% (active) | 43% | 96% (active) | 97.2% (active) | 18% | 90% (active) | 94.2% (active) | 19% | 92% (active) | 81.2% (active) | -4% | 90% (active) | 74.8% (active) | 60% | 96% (active) | 96% (active)
5 | COc1ccc(/C(Cl)=C(\C=O)c2ccc(Cl)c(Cl)c2)cc1 | 2% | 49% | 99% (active) | 8% | 70% (active) | 98.9% (active) | 13% | 85% (active) | 99.3% (active) | -10% | 55% | 92.5% (active) | 41% | 82% (active) | 97.8% (active) | 27% | 79% (active) | 98.2% (active)
6 | OC1(c2ccc(Br)cc2)C2CCCCC2C2CCCCC21 (configuration not stated) | 36% | 92% (active) | 98% (active) | 7% | 95% (active) | 98.5% (active) | 18% | 95% (active) | 98.3% (active) | -4% | 92% (active) | 97.7% (active) | 7% | 93% (active) | 98.4% (active) | 10% | 95% (active) | 98.2% (active)
7 | COC(=O)[C@]1(C)CCC[C@]2(C)c3ccc(C(C)C)cc3C(=O)C[C@@H]12 | 5% | 87% (active) | 95.9% (active) | 4% | 90% (active) | 99% (active) | 1% | 93% (active) | 96.2% (active) | 4% | 82% (active) | 89.5% (active) | 6% | 88% (active) | 97.7% (active) | -9% | 73% (active) | 94.5% (active)
8 | COC(=O)C(=O)C(/C=N/C(=S)NCCc1ccc(OC)c(OC)c1)=C(/O)c1ccc([N+](=O)[O-])cc1 | 3% | 15% | 0.3% | -5% | -3% | -7.95% | 13% | 1% | 19.4% | 20% | -11% | 30.9% | 6% | -13% | 15.4% | -3% | 8% | -9.7%
9 | CC[N+]1(C)CC2CCC(CC2)C1 (configuration not stated) | -2% | -5% | -1.6% | -3% | -3% | 35% | -4% | -2% | 7.2% | -4% | -6% | 72% (active) | -3% | 2% | -7.15% | -4% | -3% | 7.35%
